RECQ1 inh-1: blocks DNA unwinding by human RECQ1. Potency, µM (series often up to 57.3 µM), usual class: inhibitors. P46063. RECQ1 DNA unwinding, red fluorescence kinetic read. hit rate 0.54% among 240,000; further: nearly all actives have a fitted effect of over 30% in size
Target sequence (P46063 whole entry, looked up): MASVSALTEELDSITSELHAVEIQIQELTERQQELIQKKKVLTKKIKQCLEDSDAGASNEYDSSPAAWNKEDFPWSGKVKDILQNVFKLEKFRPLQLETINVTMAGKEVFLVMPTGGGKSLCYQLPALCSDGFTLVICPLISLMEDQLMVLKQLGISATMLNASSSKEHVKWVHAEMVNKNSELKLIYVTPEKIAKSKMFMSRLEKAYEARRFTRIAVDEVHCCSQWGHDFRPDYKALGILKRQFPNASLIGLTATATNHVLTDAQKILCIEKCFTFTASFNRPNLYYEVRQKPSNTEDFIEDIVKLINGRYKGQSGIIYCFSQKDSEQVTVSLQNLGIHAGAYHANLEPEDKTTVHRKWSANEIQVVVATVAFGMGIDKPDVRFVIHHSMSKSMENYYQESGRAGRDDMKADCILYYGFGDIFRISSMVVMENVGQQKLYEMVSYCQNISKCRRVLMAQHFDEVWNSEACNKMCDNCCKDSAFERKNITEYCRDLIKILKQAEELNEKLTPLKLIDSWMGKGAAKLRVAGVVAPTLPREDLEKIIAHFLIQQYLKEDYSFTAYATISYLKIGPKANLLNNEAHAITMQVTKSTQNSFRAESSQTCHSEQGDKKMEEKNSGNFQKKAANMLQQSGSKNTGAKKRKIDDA
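50 nM RECQ1T1 preincubated 15 min with compound in Tris pH 8.0 buffer with MgCl2, DTT, Tween-20 and 2.5 ug/ml poly(dI-dC); started with 200 nM TAMRA/BHQ-2 forked duplex and 2 mM ATP. Unwinding read as fluorescence (525/598 nm), two reads 2 h apart.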
TDP1 block: blocks human tyrosyl-DNA phosphodiesterase 1; Q9NUW8; recombinant TDP1, AlphaScreen DNA substrate cleavage; Potency, µM (doses to about 130 µM), most hits filed as inhibitors; hit rate 0.28% among 350,000; further: nearly all actives have a fitted effect of over 40% in size
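AlphaScreen read-out: signal falls as enzyme removes the 3' tyrosine-FITC from a 5'-biotinylated DNA oligo (15 nM, 5 min, RT). Enzyme was E. coli-made recombinant Tdp1 at 1 nM, exposed to compound for 15 min beforehand; beads 10 ug/ml, 10 min.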
BLM inh-1: inhibitors of human Bloom syndrome helicase BLM; P54132; Potency, µM (titrated, usually from 56.1 µM), most hits filed as inhibitors; AID 2528; hit rate 0.2% among 350,000; recombinant BLM DNA unwinding, fluorescence dequenching; further: nearly all actives have a fitted effect of over 35% in size
APE1 inh-1: inhibitors of human APE1 endonuclease; P27695; recombinant APE1, TAMRA/BHQ-2 abasic DNA cleavage fluorescence; Potency, µM (titrated, usually from 65.8 µM), hits mostly inhibitors; hit rate 0.35% among 350,000; AID 2517; further: nearly all actives have a fitted effect of over 55% in size
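0.75 nM APE1 + cpd, 15 min RT; start w/ 50 nM TAMRA/BHQ-2 THF-abasic dsDNA; kinetic fluor 525/598 nm ×3 reads @60 s; Δ(read3−read1); normalized to DMSO and NSC13755 control wells.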
FEN1 inh-1: human FEN1 inhibition; P39748; AID 588795; Potency, µM (top dose mostly 114 µM), actives largely listed as inhibitors; Recombinant FEN1 flap cleavage, fluorescence, 15 min; hit rate 0.35% among 390,000; further: nearly all actives have a fitted effect of over 65% in size
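Reaction started by adding substrate (50 nM final) to 10 nM enzyme after 15 min room-temperature compound preincubation. Reads at 0 and 15 min, with data normalized and fitted to a four-parameter Hill equation.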
DNA dye displace: DNA dye displacement counter-screen activity; hit rate 7% among 480; shares compounds with APE1 inh-1; AID 2564; Potency, µM (doses to about 28.5 µM), usual class: inhibitors; DNA fluorescent dye displacement counterscreen, fluorescence;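 further: loss of thiazole orange fluorescence as the dye is displaced from duplex DNA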
EndoIV counter: blocks E. coli endonuclease IV DNA cleavage | shares compounds with APE1 inh-1 | E. coli Endo IV, fluorogenic AP-site DNA cleavage | Potency, µM (series often up to 27.1 µM), hits mostly inhibitors | hit rate 4% among 560 | AID 2565
APE1 inh-2: APE1 (human) endonuclease inhibition, confirmation | hit rate 44% among 750 | shares compounds with APE1 inh-1 | Potency, µM (series often up to 57.1 µM), hits mostly inhibitors | purified APE1, fluorogenic abasic-site DNA cleavage; further: nearly all actives have a fitted effect of over 30% in size
APE1 FP inh: displaces DNA from human APE1 in FP assay | APE1 binding to TAMRA-labelled double-stranded DNA, fluorescence polarization displacement | AID 2573 | hit rate 7% among 480 | shares compounds with APE1 inh-1 | Potency, µM (top dose mostly 28.5 µM), hits mostly inhibitors
BLM inh-2: confirmation of inhibitors of human Bloom syndrome helicase BLM. hit rate 40% among 220. shares compounds with BLM inh-1. BLM DNA unwinding, fluorescence quenching, biochemical. Potency, µM, usual class: inhibitors;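 further: strand separation dequenches TAMRA so unwinding raises red fluorescence; series mostly up to about 69 µM; nearly all actives have a fitted effect of over 45% in size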
RECQ1 inh conf: confirmation of human RECQ1 helicase inhibitors; shares compounds with RECQ1 inh-1; RECQ1 helicase DNA unwinding, fluorescence; Potency, µM (series often up to 229 µM), actives largely listed as inhibitors; hit rate 28% among 610; AID 2708; further: nearly all actives have a fitted effect of over 45% in size
ADP FP counter: counter-screen for RECQ1 inhibitors: ADP displacement; Potency, µM (series often up to 228 µM), hits mostly inhibitors; shares compounds with RECQ1 inh-1; ADP fluorescence polarization displacement counterscreen; hit rate 27% among 530; AID 2711; further: nearly all actives have a fitted effect of over 45% in size
RECQ1 inh-2: confirmation of human RECQ1 helicase inhibitors; shares compounds with RECQ1 inh-1; recombinant RECQ1 DNA unwinding, red fluorescence; Potency, µM (series often up to 119 µM), actives largely listed as inhibitors; hit rate 15% among 1,100; AID 504841; further: nearly all actives have a fitted effect of over 50% in size
FEN1 inh-2: FEN1 inhibition, cherry-pick retest; shares compounds with FEN1 inh-1; FEN1 flap cleavage, TAMRA/BHQ2 fluorogenic DNA substrate; Potency, µM, actives largely listed as inhibitors; hit rate 79% among 880; AID 720498; further: nearly all actives have a fitted effect of over 60% in size
A number is an active result; 0 = inactive; ? = inconclusive; - = no result given; ! = not active in a repeat. The list is not random: actives were taken first. Their share in the collection is about 0.92%. The call rests on the fitted dose curve; in most records, active means well fitted curve in the direction sought with a large enough effect; inconclusive means small, poorly fitted or top-dose-only effect, or another doubt; inactive means no such curve, though single readings can be large; an effect the other way counts as inactive or inconclusive.

SMILES	RECQ1 inh-1	TDP1 block	BLM inh-1	APE1 inh-1	FEN1 inh-1	DNA dye displace	EndoIV counter	APE1 inh-2	APE1 FP inh	RECQ1 inh-2	others
Cc1ccc(/C=c2\sc3nc(-c4ccccc4Br)nn3c2=O)o1	?	-	0	12.6µM	?	?	0	0	0	0
Cc1ccccc1CCNC(=O)c1cc2ccccn2n1	-	0	0	-	0	-	-	-	-	-
Cc1cccc(NC(=O)CN2C(=O)N/C(=C/c3ccc(C)o3)C2=O)c1	0	0	0	?	0	-	-	-	-	-
COc1ccc(Cl)c(Cn2cnc3c(cnn3C(C)(C)C)c2=O)c1F	-	-	-	0	0	-	-	-	-	-
Cc1ccc(NC(=O)CN2C(=O)N/C(=C\c3cccn3-c3cccc(C(=O)O)c3)C2=O)cc1	?	2.8µM	0	3.5µM	79µM	0	0	14µM	14µM	-	FEN1 inh-2=76
CNC[C@H](O)c1ccc(O)c(O)c1	18µM!	45µM!	0	7.9µM!	-	0	0	?	0	-	RECQ1 inh conf=?;ADP FP counter=14µM
O=C(O)CCCC(=O)N1CCc2cc(S(=O)(=O)NCc3ccc(F)cc3)ccc21	0	0	0	0	0	-	-	-	-	-	RECQ1 inh conf=0;ADP FP counter=0
O=C1CC(=O)N(Cc2ccco2)C(=S)N1	11µM	2.5µM	?	11µM	35µM	0	0	35µM	?	-	RECQ1 inh conf=16µM;ADP FP counter=0
O=C(Nc1cccc(S(=O)(=O)NC2=NCCCCC2)c1)c1cc(-c2ccco2)nc2ccccc12	20µM	-	?	12.6µM	0	0	0	?	0	?
Cc1ccccc1/C=N/NC(=O)Cc1ccc(Cl)cc1	0	0	0	0	0	-	-	-	-	-
C#Cc1ccc([C@H]2C=C(C(=O)OCC=C)O[C@@H](OCC)[C@@H]2CCCO)cc1	22.4µM	0	0	0	0	-	-	-	-	-
O=C(CCCN1C(=O)/C(=C/c2ccco2)SC1=S)Nc1ccccc1C(=O)O	8.9µM	-	0	20µM	?	0	0	13µM	0	-	RECQ1 inh conf=28µM;ADP FP counter=50µM
COc1cccc(NC(=O)c2sc3nc(C)c(C(=O)Nc4ccc(C)cc4C)c(-c4cccs4)c3c2N)c1	-	0	0	-	0	-	-	-	-	-
Cc1c(C(=O)O)sc2nc3n(c(=O)c12)CCC3	?	14.1µM	0	?	0	-	-	?	-	0
Cc1cccc(NC(=O)CN2C(=O)S/C(=C\c3ccc(-c4cccc(C(=O)O)c4C)o3)C2=O)c1	0	25µM	?	?	40µM	-	-	25µM	-	-	FEN1 inh-2=67
Cc1ccc(/C=c2\sc3nc(-c4ccco4)nn3c2=O)o1	0	0	25.1µM	5.62µM	?	?	0	7.94µM	0	-	BLM inh-2=0
COc1ccc(/C=N/NC(=O)c2cc(O)c(O)c(O)c2)cc1Cn1cc([N+](=O)[O-])cn1	1.78µM	0	?	1.58µM	?	?	0	1.26µM	0	-	RECQ1 inh conf=?;ADP FP counter=0
CC(C)CNC1=CC(=O)CC(c2ccco2)C1 (configuration not stated)	11µM	-	0	6.3µM	0	0	0	0	0	?	RECQ1 inh conf=?;ADP FP counter=?
O=c1nc2s/c(=C\c3ccco3)c(=O)n2nc1Cc1ccc(F)cc1	22.4µM	?	0	7.94µM	?	?	0	7.08µM	?	?	RECQ1 inh conf=56.2µM;ADP FP counter=?
COc1ccc(Cn2c(C)nc3c(c(=O)c4ccccc4n3C)c2=O)cc1	0	0	0	0	?	-	-	-	-	-
O=C(CSc1nc2ccccc2c(=O)[nH]1)Nc1ccc([N+](=O)[O-])cc1	-	0	-	0	0	-	-	-	-	-
COc1ccc(O)c(/C=N/NC(=S)Nc2cccc(S(=O)(=O)N(C)C)c2)c1	0	0	0	0	0	-	-	-	-	-
CC(C1SC(=S)NC1=O)C1SC(=S)NC1=O (configuration not stated)	-	-	-	-	-	-	-	-	-	-	FEN1 inh-2=?
CC(C)c1nc(N2CCN(C(=O)c3ccccc3)CC2)c(C#N)c2c1COC(C)(C)C2	0	0	0	0	0	-	-	-	-	-
O=C(CNc1cccc2ccccc12)N/N=C/C=C/c1ccco1	0	0	0	0	0	-	-	-	-	-
SMILES	RECQ1 inh-1	TDP1 block	BLM inh-1	APE1 inh-1	FEN1 inh-1	DNA dye displace	EndoIV counter	APE1 inh-2	APE1 FP inh	RECQ1 inh-2	others
Cc1ccc(NC(=O)CN2C(=O)S/C(=C/c3ccc(-c4cc(C(=O)O)ccc4C)o3)C2=O)cc1C	14.1µM	-	?	?	35.5µM	0	0	7.08µM	10µM	?	RECQ1 inh conf=22.4µM;ADP FP counter=?
C=CCOC(=O)C1C(=O)CC(C)(O)C(C(=O)OCC=C)C1c1ccc(OCC)cc1 (configuration not stated)	0	0	0	0	0	-	-	-	-	-
O=C(NCCc1ccc(Cl)cc1)C(=O)NCC(c1ccco1)S(=O)(=O)c1ccc(Cl)cc1 (configuration not stated)	-	0	0	-	0	-	-	-	-	-
COc1cc(NC(=O)CSc2nc3ccccc3cc2C)c(C(=O)O)cc1OC	0	0	0	0	0	-	-	-	-	-	RECQ1 inh conf=0;ADP FP counter=?
N#Cc1c(-c2ccc(OCCOCCOCCNC(=O)CCCC[C@@H]3SC[C@@H]4NC(=O)N[C@@H]43)cc2)no[n+]1[O-]	-	-	-	0	-	-	-	-	-	-
CCC1=NN2C(=N)/C(=C\c3ccc(OCc4cc(=O)n5nc(CC)sc5n4)c(OC)c3)C(=O)N=C2S1	7.1µM	40µM	14µM	?	50µM	-	-	32µM	-	?	FEN1 inh-2=38
NC1=NC(=O)/C(=C\c2ccco2)S1	?	-	0	22µM	50µM	?	0	?	0	0
Cc1sc(-n2cccc2)c(C(=O)O)c1C	?	0	0	0	0	-	-	-	-	?
O=c1ccc2[n+]([O-])c3ccc(O)cc3oc-2c1	16µM	0	-	25µM	40µM	0	?	13µM	0.018µM	-	FEN1 inh-2=60

Source: PubChem
